# Tests used:
# Experiment in all cases: PBM binding z-score (relative to random genomic background probes); higher = stronger binding; sequences stand for … in GC…GCGATTGACAGCGTAGAATGAAGG
# [1] = system: FXR:RXRa (NR concentration 270 nM, RXRa partner concentration 90 nM)
# Summary of the method: (§1)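 Binding z-scores were set against random background probes. The data came from custom Agilent 4×180K protein-binding microarrays carrying double-stranded probes with 34-nt variable regions, incubated 1 h with ligand-free nuclear receptor dimers. Partner-specific antibodies detected binding, and scanned fluorescence was regression-normalized.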
# [2] = system: LXRa:RXRa (NR concentration 270 nM, RXRa partner concentration 90 nM)
# Summary of the method: as §1
# [3] = system: LXRa homodimer (NR concentration 270 nM)
# Summary of the method: as §1
# [4] = system: LXRb:RXRa (NR concentration 270 nM, RXRa partner concentration 90 nM)
# Summary of the method: as §1
# [5] = system: LXRb homodimer (NR concentration 270 nM)
# Summary of the method: as §1
# [6] = system: PPARa:RXRa (NR concentration 270 nM, RXRa partner concentration 90 nM)
# Summary of the method: as §1
# [7] = system: PPARg:RXRa (NR concentration 180 nM, RXRa partner concentration 90 nM)
# Summary of the method: as §1
# [8] = system: PPARg:RXRa 270nM:90nM, anti-RXR (NR concentration 270 nM, RXRa partner concentration 90 nM)
# Summary of the method: as §1
# [9] = system: PPARg:RXRa 30nM:10nM, anti-RXR (NR concentration 30 nM, RXRa partner concentration 10 nM)
# Summary of the method: as §1
# [10] = system: PPARg:RXRa 90nM:30nM, anti-RXR (NR concentration 90 nM, RXRa partner concentration 30 nM)
# Summary of the method: as §1
# [11] = system: PPARg:RXRa DBDmut IVT, anti-RXR (DBD mutation: RXRa K156A/R161A, NR concentration 270 nM, RXRa partner concentration 90 nM)
# Summary of the method: as §1
# [12] = system: PPARg:RXRa IVT, anti-PPARg (NR concentration 270 nM, RXRa partner concentration 90 nM)
# Summary of the method: as §1
# [13] = system: PPARg DBDmut:RXRa IVT, anti-PPARg (DBD mutation: PPARg1 K132A/R137A, NR concentration 270 nM, RXRa partner concentration 90 nM)
# Summary of the method: as §1
# [14] = system: PPARg DBDmut IVT, anti-PPARg (DBD mutation: PPARg1 K132A/R137A, NR concentration 270 nM)
# Summary of the method: as §1
# [15] = system: PPARg homodimer (NR concentration 180 nM)
# Summary of the method: as §1
# [16] = system: PXR:RXRa (NR concentration 270 nM, RXRa partner concentration 90 nM)
# Summary of the method: as §1
# [17] = system: PXR homodimer (NR concentration 270 nM)
# Summary of the method: as §1
# [18] = system: RARa:RXR (NR concentration 270 nM, RXRa partner concentration 90 nM)
# Summary of the method: as §1
# [19] = system: RARa homodimer (NR concentration 270 nM)
# Summary of the method: as §1
# [20] = system: RARb:RXRa (NR concentration 270 nM, RXRa partner concentration 90 nM)
# Summary of the method: as §1
Sequence,PBM binding z-score [1],PBM binding z-score [2],PBM binding z-score [3],PBM binding z-score [4],PBM binding z-score [5],PBM binding z-score [6],PBM binding z-score [7],PBM binding z-score [8],PBM binding z-score [9],PBM binding z-score [10],PBM binding z-score [11],PBM binding z-score [12],PBM binding z-score [13],PBM binding z-score [14],PBM binding z-score [15],PBM binding z-score [16],PBM binding z-score [17],PBM binding z-score [18],PBM binding z-score [19],PBM binding z-score [20]
TCTTGTAGATCCAGCAGGTTAAGAAAGCCTGAGT,0.108,0.186,-0.293,0.284,-0.208,0.342,-0.483,1.03,2.62,1.84,1.04,-0.258,-0.0441,-0.28,-0.955,0.35,0.226,0.259,-0.051,0.133
CCGACTGGGGCGGAAAGGTTACCATACCATCCGG,0.516,0.85,0.0346,1.23,-0.589,2.08,1.41,2.7,0.707,1.99,-0.0321,0.59,-0.91,-0.926,0.423,1.17,-0.39,1.96,-0.133,1.43
TCTTGTAGATCAAAGATTAAGAAAGCCGAAGCCT,0.277,0.499,-0.302,0.245,-0.0264,1.12,1.55,3.63,3.56,3.75,1.71,0.407,0.363,0.404,-0.224,0.137,-0.525,0.257,0.694,-0.16
ATAAGTAGGTTAAGGGTCATTCAGGTTGGTTCGC,4.91,4.67,3.52,4.65,2.15,6.55,12,9.92,10.7,11.2,7.68,7.64,2.34,2.31,5.84,5.44,4.03,6.12,3,3.75
CTCGAACGGTCGGTTGAGGTGAGTATACGGATAA,0.102,-0.565,-0.727,-0.59,-0.761,-0.3,-0.199,-0.622,-0.623,-0.601,-0.509,-0.343,-0.772,-0.429,-1.41,-0.224,-0.776,0.779,-1.48,0.604
CCGAGTTGGTTATGGGGCATTCAGGCAACGGTGA,0.0617,0.0147,-0.147,0.0515,-0.451,0.287,0.0793,0.583,-0.717,0.0357,0.136,0.993,-0.435,-0.836,0.998,0.00372,0.402,0.155,0.692,0.288
TAGAGTAGGTTAGTCGGGGCATTCAGCCAACATA,0.871,0.485,0.155,0.87,1.54,1.16,0.583,1.65,0.884,1.33,3.08,3.62,0.961,1.55,1.27,0.576,0.756,0.643,1.35,1.1
TCTAGCAGGCCTGAGGGTCACTCAAGAGGTACGG,1.03,1.18,-0.547,1.32,-1.24,2.38,0.588,1.57,1.62,1.44,0.475,-0.212,-2.08,-1.13,0.706,1.92,-0.465,2.85,-0.571,2.12
GCGACTGGGGCAAAGCAGGTTACCATGAGGTTGG,0.529,0.0146,-0.506,0.0618,-0.859,1.1,1.18,1.05,-0.313,0.335,4.46,3.79,-0.666,-1.4,0.0533,0.378,-0.61,0.383,-0.939,0.981
CCTACTGGGCCAAAGGTCATTGATTCCAATGCTC,4.82,5.3,4.17,4.72,0.913,6.33,12,10.5,10.7,11.4,5.22,7.01,0.541,0.177,3.56,5.31,2.33,6.35,1.33,4.46
ATATGTAGGGTACATCCGGGTCATTCAGGCTATG,1.96,2.96,1.43,2.4,1.27,3.89,4.04,3.53,1.46,2.33,5.82,6.25,2.33,1.87,1.74,4.11,9.27,3.12,0.779,1.73
TCGGGTAGGTTAGTCGGGGCATTCAGCCAACATA,0.578,0.368,0.422,1.38,0.98,1.01,-0.189,0.977,1.92,1.22,1.77,1.67,0.234,0.0537,0.765,0.737,0.967,0.254,0.816,1.21
CCTACTGGGGCATTCAGAGGTCATTGATCATATG,3.08,4.37,6.25,3.91,0.359,4.07,3.34,4.13,1.23,3.12,4.5,5.15,0.018,0.266,2.6,5.08,2.1,4.67,0.372,3.45
GCTGCTAGGTGAACTGATGGTCAGCTAAAGCTCG,-0.0942,-0.291,-0.843,-0.328,-1.56,1.27,0.329,0.967,-0.226,0.635,3.85,2.6,-0.641,-1.06,-0.326,-0.0218,-0.684,0.388,-1.4,0.944

# Reference: the supplement of paper PMC6555819
